Compound activity from PubChem BioAssay.
Only some compounds are listed: those with a hit (about 7.9% of all), similar ones and a draw of the others.
FMDV antiviral = antivirals against foot and mouth disease virus | FMDV antiviral cell-based qHTS | Potency, µM (top dose mostly 57.9 µM), inactives show at the top dose activity change, negative = inhibition, usual class: inhibitors | AID 1159524 | 410,000 tested, 1.2% active; calls by dose curve; tested in HEK293T cells; also: read-out not given here; potency is read from the fitted curve at half-maximal effect; nearly all actives have a fitted effect of over 45% in size
MARV entry inh = inhibitors of Marburg virus binding or cell entry | Marburg virus pseudotyped entry inhibition, cell reporter | Potency, µM (titrated, usually from 37.8 µM), for inactives: at the top dose activity change, negative = inhibition, usual class: inhibitors | 300,000 tested, 1.8% active; calls by dose curve; tested in HEK293 cells; also: potency is read from the fitted curve at half-maximal effect
HCV inhibitor = blocks hepatitis C virus; Huh7.5.1 HCVcc-Cre infection, luciferase reporter, 44 h; Potency, µM (series often up to 41.8 µM), inactives show top-dose activity change, negative = inhibition, most hits filed as inhibitors; 340,000 tested, 3.4% active; AID 651820; active = well fitted inhibition curve with a large enough effect; inconclusive = small, poorly fitted or top-dose-only effect, or another doubt; inactive = no such curve, though single readings can be large or run the other way; also: potency is read from the fitted curve at half-maximal effect
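Whole-lifecycle infectious HCVcc-Cre system; cells 1,000/well, compound then virus (~0.5 moi) added 4 h after plating, 44 h culture. Luciferase read 15 sec following 15 min substrate incubation, room temp.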
HCMV inh = blocks human cytomegalovirus replication | 410,000 tested, 4.5% active | HFF cells, HCMV-luciferase reporter, 72 h; stronger effect = lower value | AID 1259415 | activity change, negative = inhibition, % at 57.5 µM; in the data active = activity change below about -60%; inconclusive = no clear call, values can overlap the other calls; inactive = above about -39%
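Inhibition of viral replication was scored as loss of reporter luminescence in HFFs infected with HCMV-luciferase (MOI 1 PFU/cell) for 72 h; compounds tested at 2 doses, normalized to buffer and Salinomycin controls.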
LASV entry inh = inhibitors of Lassa virus binding or cell entry. 300,000 tested, 1.2% active. AID 540256. Lassa virus pseudotype entry inhibition, cell reporter. Potency, µM (series often up to 37.9 µM), for the others: top-dose activity change, negative = inhibition, most hits filed as inhibitors; calls by dose curve; tested in HEK293 cells; also: potency is read from the fitted curve at half-maximal effect; nearly all actives have a fitted effect of over 50% in size
Active calls of the source: *; ! = a repeat was not active; [ ] = dose if it differs, or a comment. % is scaled to controls: 0 for no effect and ±100 for the full control effect.

How did CCN(CC)CCNC(=S)Nc1ccc2nc(N3CCN(CC)CC3)cc(C)c2c1 do in these assays?
FMDV antiviral: -15%; MARV entry inh: inconclusive; HCV inhibitor: inconclusive; HCMV inh: inconclusive; LASV entry inh: -20%[46.1 µM]

Results for O=C(O)c1ccc(N/N=C/c2cccc(F)c2)cc1 ?
FMDV antiviral: -38%; MARV entry inh: 10µM*; HCV inhibitor: 44%; HCMV inh: 76; LASV entry inh: inconclusive

What do the screens show for `CCN1CCN(c2ccc(S(=O)(=O)N3CCCCC3)cc2NC(=O)c2ccccc2)CC1`?
FMDV antiviral: -5%; MARV entry inh: -6%; HCV inhibitor: 9%; HCMV inh: 27; LASV entry inh: -7%[46.1 µM]

What do the screens show for `COc1ccccc1/C=C/C(=O)c1ccc(NC(C)=O)cc1`?
FMDV antiviral: inconclusive; MARV entry inh: 13µM*; HCV inhibitor: inconclusive; HCMV inh: -102*; LASV entry inh: 11µM*

What do the screens show for `O=C(CSc1ncnc2sc3c(c12)CCCC3)N1CCC(c2noc3ccc(F)cc23)CC1`?
FMDV antiviral: 3%; MARV entry inh: inconclusive; HCV inhibitor: 11µM*!; HCMV inh: 11; LASV entry inh: -25%

What do the screens show for `CCc1ccc(C2=C(C)C(N3CCC(C(=O)NCCc4ccco4)CC3)=NS2(=O)=O)cc1`?
FMDV antiviral: -1%; HCMV inh: -62*; LASV entry inh: 0%[46.1 µM]

What do the screens show for `O=C(COc1ccc2ccc(=O)oc2c1)N1CCN(c2ccccc2)CC1`?
FMDV antiviral: -22%; MARV entry inh: inconclusive; HCV inhibitor: -12%; HCMV inh: -34; LASV entry inh: 5%

What do the screens show for `CC(=O)N1CCc2cc(S(=O)(=O)CCC(=O)Nc3cc(C)cc(C)c3)ccc21`?
FMDV antiviral: -7%; HCV inhibitor: 10%; HCMV inh: inconclusive

What do the screens show for `Cc1ccccc1-c1nc(S(=O)(=O)c2ccccc2)c(NCCN2CCOCC2)o1`?
FMDV antiviral: 19%; HCMV inh: -8

How did CCOc1ccc(-c2nnc(-c3cccs3)o2)cc1 do in these assays?
FMDV antiviral: -51%; MARV entry inh: inconclusive; HCV inhibitor: inconclusive; HCMV inh: 48; LASV entry inh: inconclusive

What do the screens show for `O=C(Cc1ccc(-n2c(=O)c3sccc3n(CC(=O)Nc3ccccc3)c2=O)cc1)NCc1ccco1`?
FMDV antiviral: -12%; MARV entry inh: 17%[46.1 µM]; HCV inhibitor: 0%; HCMV inh: -37; LASV entry inh: -20%[46.1 µM]

Results for Cc1ccc(-c2noc(CCC(=O)NCC3CCN(Cc4cccc(C)c4)CC3)n2)cc1 ?
FMDV antiviral: inconclusive; MARV entry inh: inconclusive; HCV inhibitor: 1.1µM*; HCMV inh: inconclusive; LASV entry inh: -13%

Results for Cc1nonc1NC(=O)CSc1nc(C2CCCCC2)nc2ccccc12 ?
FMDV antiviral: inconclusive; MARV entry inh: inconclusive; HCV inhibitor: inconclusive; HCMV inh: -88*; LASV entry inh: 6%

Results for COc1ccc(C(=O)ON=C2C=C(C)C(=O)C(C)=C2)cc1 ?
FMDV antiviral: 2%; HCV inhibitor: 14%; HCMV inh: -76*

How did O=[N+]([O-])c1ccc(NC(=S)NCc2ccc(F)cc2)cc1 do in these assays?
FMDV antiviral: -6%; MARV entry inh: inconclusive; HCV inhibitor: inconclusive; HCMV inh: -99*; LASV entry inh: inconclusive

How did C[C@H]1[C@@H](NC(=O)Nc2ccccc2)CC[C@@]23CCCN2C(=O)CCC[C@@H]13 do in these assays?
HCMV inh: 0

What do the screens show for `COc1cccc(-c2cc(C(=O)N3CCOCC3)no2)c1`?
FMDV antiviral: -1%; MARV entry inh: 10µM*; HCV inhibitor: 14%; HCMV inh: 66; LASV entry inh: -21%[46.1 µM]

Results for CCCN(CCC)CCNC(=O)c1cc(-c2ccc(Br)s2)nc2ccccc12 ?
FMDV antiviral: -13%; MARV entry inh: inconclusive; HCMV inh: inconclusive; LASV entry inh: inconclusive

How did c1ccc2c(c1)[nH]c1c(C3=NCCC3)nccc12 do in these assays?
HCMV inh: -1

What do the screens show for `CC1CCc2nn(CC(=O)Nc3cccc(C(F)(F)F)c3)c(=O)cc2C1` (centres undefined)?
FMDV antiviral: -22%; HCMV inh: -17; LASV entry inh: -11%[46.1 µM]

How did CCc1ccccc1NC(=O)Cn1c(=O)ccc2cc(S(=O)(=O)N3CCC(C)CC3)ccc21 do in these assays?
FMDV antiviral: -10%; HCMV inh: -5; LASV entry inh: -14%[46.1 µM]

Results for Cc1ccc(NC(=O)C2CCCN(S(=O)(=O)c3ccc4c(c3)oc(=O)n4C)C2)cc1Cl (centres undefined) ?
FMDV antiviral: inconclusive; MARV entry inh: 6%[46.1 µM]; HCMV inh: 14; LASV entry inh: 15%[46.1 µM]

How did Cc1ccccc1N=C1SC(CC(=O)Nc2ccc3ccccc3c2)C(=O)N1Cc1ccccn1 (centres undefined) do in these assays?
FMDV antiviral: inconclusive; MARV entry inh: inconclusive; HCV inhibitor: 10µM*; HCMV inh: -8; LASV entry inh: 16µM*

Results for Cn1ccsc1=NC(=O)c1ccc(OC(F)(F)F)cc1 ?
FMDV antiviral: 29%; MARV entry inh: inconclusive; HCV inhibitor: -1%; HCMV inh: 132; LASV entry inh: -3%[46.1 µM]

How did O=c1c2ccccc2nnn1CSc1nnc(-c2cccs2)n1Cc1ccccc1 do in these assays?
FMDV antiviral: inconclusive; MARV entry inh: 0.82µM*; HCV inhibitor: inconclusive; HCMV inh: inconclusive; LASV entry inh: inconclusive

How did N/C(=N\OC(=O)N1CCOCC1)c1ccc(Br)cc1 do in these assays?
FMDV antiviral: 26%; HCV inhibitor: inconclusive; HCMV inh: -76*

Results for Cc1cccc(NC2=NC(C)(C)N=C(N)N2)c1 ?
FMDV antiviral: -19%; MARV entry inh: inconclusive; HCV inhibitor: inconclusive; HCMV inh: -98*; LASV entry inh: inconclusive

What do the screens show for `CC1(c2ccccc2)NC(=O)N(CC(=O)Nc2cc(S(=O)(=O)N3CCOCC3)ccc2Cl)C1=O` (centres undefined)?
FMDV antiviral: -12%; MARV entry inh: 13%[46.1 µM]; HCV inhibitor: 2%; HCMV inh: inconclusive; LASV entry inh: 19%[46.1 µM]

How did CC(=O)C(C)Oc1ccc2c3c(c(=O)oc2c1)CCCCC3 (centres undefined) do in these assays?
FMDV antiviral: 16%; MARV entry inh: 12%; HCV inhibitor: 35µM*; HCMV inh: 4; LASV entry inh: 20%

How did COC(=O)c1nn(-c2ccc3c(c2)CCN3C(C)=O)cc1O do in these assays?
FMDV antiviral: 8.9µM*; MARV entry inh: inconclusive; HCV inhibitor: -6%; HCMV inh: inconclusive; LASV entry inh: 2.6µM*

How did COC(=O)CSc1nnc(CSc2nc(C)cc(C)n2)n1Cc1ccco1 do in these assays?
FMDV antiviral: -21%; MARV entry inh: -19%; HCV inhibitor: 11%; HCMV inh: 8; LASV entry inh: 7%

What do the screens show for `O=C(Cc1csc(Nc2nc(=S)[nH]c3ccccc23)n1)NCCCN1CCN(c2ccccc2F)CC1`?
FMDV antiviral: -27%; MARV entry inh: inconclusive; HCV inhibitor: 4µM*; HCMV inh: -98*

What do the screens show for `COc1ccccc1/C=C(\C)C(=O)c1c(C)cc(C)[nH]c1=O`?
FMDV antiviral: -18%; HCV inhibitor: 11%; HCMV inh: -36

What do the screens show for `O=C(CN1C(=O)CSc2ccc(S(=O)(=O)N3CCCC3)cc21)NCc1ccc(Cl)cc1`?
FMDV antiviral: -3%; HCMV inh: 46; LASV entry inh: -5%[46.1 µM]

What do the screens show for `Cn1c(=O)oc2cc(S(=O)(=O)N3CCC(C(=O)N4CCN(c5ccc(F)cc5)CC4)CC3)ccc21`?
FMDV antiviral: -28%; HCV inhibitor: 14%; HCMV inh: -61*
